This is a sample that favours compounds with a hit; in the whole collection about 7.4% have one here.
Rab9 prom act – Rab9 promoter activation. Huh7 Rab9 promoter-luciferase reporter, luminescence, 24 h. Potency, µM (highest dose often 9.22 µM), inactives show at the top dose activation, negative = inhibition, hits mostly activators. hit rate 2.8% among 320,000; further: % of control where 0% means no effect; nearly all actives have a fitted effect of over 60% in size
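Rab9 promoter-driven luciferase in stably transfected Huh7 cells; 1500 cells/well rested 2 h, exposed to compound in DMSO for 24 h at 37 °C, 5% CO2. Luminescence read 10 min after adding luciferase reagent at ambient temperature.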
NPC1 promoter act – NPC1 promoter activation; hit rate 2.4% among 320,000; Huh7 NPC1 promoter luciferase reporter, 24 h; Potency, µM (doses to about 9.22 µM), for inactives: at the top dose activation, most hits filed as activators; further: % of control where 0% means no effect; nearly all actives have a fitted effect of over 60% in size
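Huh7 reporter cells (NPC1 promoter driving luciferase) are dosed with compound for 24 h at 37 °C, 5% CO2; luciferase detection reagent is then added and luminescence measured after 10 min at ambient temperature.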
FLuc counter – counter-screen for miR-21 project: firefly luciferase inhibitors or activators | P08659 | purified FLuc, Km substrates, luminescence inhibition | Potency, µM (titrated, usually from 57.5 µM), inactives show at the top dose activity change, negative = inhibition, most hits filed as inhibitors | hit rate 6.9% among 360,000 | AID 588342;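 further: plate controls were vehicle for no effect and reference inhibitor for full effect; nearly all actives have a fitted effect of over 55% in size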
Target sequence (P08659 whole entry, looked up): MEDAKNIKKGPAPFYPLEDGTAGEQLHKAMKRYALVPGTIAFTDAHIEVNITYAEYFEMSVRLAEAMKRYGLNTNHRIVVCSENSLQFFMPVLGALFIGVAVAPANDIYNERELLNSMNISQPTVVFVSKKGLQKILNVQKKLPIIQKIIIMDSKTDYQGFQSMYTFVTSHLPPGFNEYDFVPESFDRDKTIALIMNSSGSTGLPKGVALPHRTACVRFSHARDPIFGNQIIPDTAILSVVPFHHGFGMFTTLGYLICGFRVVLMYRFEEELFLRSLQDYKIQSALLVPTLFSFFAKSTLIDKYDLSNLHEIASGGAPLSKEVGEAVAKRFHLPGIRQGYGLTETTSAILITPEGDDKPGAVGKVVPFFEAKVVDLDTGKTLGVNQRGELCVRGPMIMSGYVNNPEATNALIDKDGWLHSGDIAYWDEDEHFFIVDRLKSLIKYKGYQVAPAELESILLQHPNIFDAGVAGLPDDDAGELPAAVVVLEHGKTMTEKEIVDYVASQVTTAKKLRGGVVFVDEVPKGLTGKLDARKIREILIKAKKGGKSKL
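Purified P. pyralis luciferase (10nM final) with 10uM D-luciferin and 10uM ATP (Km levels) in 50mM Tris acetate pH 7.5, 10mM Mg acetate, 0.01% Tween-20, 0.05% BSA; qHTS 6-point titration, ~60 µM downward; luminescence read.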
SMN2 splice enh – increases expression of the SMN2 splice variant. HEK293 SMN2-luciferase splicing reporter, luminescence, 30-36 h. hit rate 2.8% among 210,000. AID 1458. Potency, µM (series often up to 46.1 µM), without a hit: at the highest dose activity change, positive = activation, hits mostly activators; further: % of control where 0% means no effect; nearly all actives have a fitted effect of over 55% in size
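HEK293 cells carry an SMN2 […]–luciferase reporter in which exon 7 inclusion puts luciferase in frame. Cells were plated 10-12 h before compound addition, then incubated 30-36 h at 37C. ONE-Glo luminescence was read; sodium butyrate at 4.5 mM final served as control.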
Luc counter – counter-screen: inhibitors of Kinase-Glo firefly luciferase; Kinase-Glo luciferase, ATP luminescence, 8 min; Potency, µM (top dose mostly 38.3 µM), for inactives: at the top dose activity change, negative = inhibition, actives largely listed as inhibitors; hit rate 0.28% among 200,000; AID 1379; further: on the % scale 0 is the no-effect control and ±100 the full control effect; nearly all actives have a fitted effect of over 60% in size
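Recombinant Kinase-Glo luciferase, 10 uM ATP (linear range), luciferin; imidazole pH 7.2 / KCl / MgCl2 / Tween / BSA buffer; 8 min RT; luminescence.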
ELG1 genotoxic – genotoxicity induction in ELG1-luciferase HEK293T cells; HEK293T ELG1-luciferase reporter, luminescence, 16 h; Potency, µM (highest dose often 46 µM), without a hit: at the highest dose activity change, positive = activation, hits mostly activators; hit rate 1.3% among 330,000; AID 504466; further: % of control where 0% means no effect; nearly all actives have a fitted effect of over 60% in size
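After overnight (16 hr) compound treatment at 37 °C, ELG1-luciferase HEK293T cells were lysed with ONE-Glo; luminescence quantified 30 min later at room temperature.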
* hit, by the source's call. The call rests on the fitted dose curve; in most records, active means well fitted curve in the direction sought with a large enough effect; inconclusive means small, poorly fitted or top-dose-only effect, or another doubt; inactive means no such curve, though single readings can be large; an effect the other way counts as inactive or inconclusive. Potency means the concentration at half of the fitted maximal effect.

Cc1cccnc1NC(=O)Cn1nc([N+](=O)[O-])cc1C was read as Rab9 prom act -11%, NPC1 promoter act -1%, FLuc counter -1%, SMN2 splice enh 13%, Luc counter 0% and ELG1 genotoxic 1%.
For O=C(CSc1nnc(-c2cccs2)n1C1CC1)NC1CCS(=O)(=O)C1 (configuration not stated) the results were Rab9 prom act -2%, NPC1 promoter act -3%, FLuc counter 2% and ELG1 genotoxic -1%.
For CSCCNC(=O)Nc1c(-c2c(Cl)cccc2Cl)noc1C the results were Rab9 prom act -1%, NPC1 promoter act 0%, FLuc counter 1% and ELG1 genotoxic 3%.
Screening C=CCn1c2ccccc2n2nc(C)c(=O)nc12 returned Rab9 prom act 1%, NPC1 promoter act -6%, FLuc counter 0%, SMN2 splice enh 6%, Luc counter 2% and ELG1 genotoxic 1%.
Screening Cc1ccc(S(=O)(=O)N2CCC(C(=O)N3CCCC(C(F)(F)F)C3)CC2)cc1C (configuration not stated) returned Rab9 prom act 3%, NPC1 promoter act 0%, FLuc counter 3% and ELG1 genotoxic 0%.
For CC(C)[C@H](NS(=O)(=O)c1ccc(Cl)cc1)C(=O)OCC(=O)NCCN1C(=O)CSC1=O the results were Rab9 prom act 5%, NPC1 promoter act 1%, FLuc counter 1% and ELG1 genotoxic 1%.
`COc1ccccc1NC(=O)C(=O)N/N=C(\C)CC(=O)Nc1ccccn1` gave Rab9 prom act -16%, NPC1 promoter act 2%, FLuc counter inconclusive, SMN2 splice enh -1%, Luc counter -3% and ELG1 genotoxic 0%.
`CCCCCC(=O)Nc1ccc(-c2csc(N)n2)cc1` gave Rab9 prom act inconclusive, NPC1 promoter act 4%, FLuc counter 17µM* and ELG1 genotoxic inconclusive.
For Cc1ccc(NC(=O)COc2ccccc2C(=O)NCCc2ccccc2)cc1 the results were Rab9 prom act 9%, NPC1 promoter act 2%, FLuc counter 21µM* and ELG1 genotoxic 0%.
`Cc1ccc(NS(=O)(=O)c2ccc(C(=O)Nc3nncs3)cc2)cc1` gave ELG1 genotoxic -3%.
Screening C(=C\c1ccccc1)/C=N/Nc1nc2ccccc2s1 returned Rab9 prom act 1.3µM*, NPC1 promoter act 1.6µM*, FLuc counter 2.4µM*, SMN2 splice enh 14µM*, Luc counter 2% and ELG1 genotoxic inconclusive.
`O=C(N/N=C/c1cccc(NC(=O)c2ccc(Cl)cc2)c1)c1ccc(O)cc1` gave Rab9 prom act 4µM*, NPC1 promoter act 2.5µM*, FLuc counter 1.3µM* and ELG1 genotoxic -2%.
COc1cc(C(=O)N(C)CC(=O)Nc2cccc(F)c2)ccc1OCc1ccccc1 was read as Rab9 prom act 0%, NPC1 promoter act -1%, FLuc counter 5% and ELG1 genotoxic -5%.
For Cc1ccc2c(Cl)cc(Cl)c(OCC(=O)Nc3ccc(C)c(S(=O)(=O)N(C)C)c3)c2n1 the results were Rab9 prom act -8%, NPC1 promoter act 0%, FLuc counter -1%, SMN2 splice enh -14%, Luc counter 2% and ELG1 genotoxic -6%.
`CCCc1cc(=O)n2[nH]c(-c3ccco3)nc2n1` gave Rab9 prom act -2%, NPC1 promoter act 6%, FLuc counter 15µM*, SMN2 splice enh -12%, Luc counter -9% and ELG1 genotoxic 1%.
O=C(Nc1cccnc1)Nc1ccc(Br)cc1Cl was read as Rab9 prom act 4%, NPC1 promoter act 8%, FLuc counter -21%, SMN2 splice enh -9%, Luc counter -1% and ELG1 genotoxic 3%.
`O=C(Nc1cccc(C(=O)N2CCN(c3cccc(Cl)c3)CC2)c1)c1ccccc1` gave Rab9 prom act 1%, NPC1 promoter act 0%, FLuc counter -5%, SMN2 splice enh -23%, Luc counter -1% and ELG1 genotoxic -19%.
For Cc1ccc(NC(=O)COC(=O)c2cc(C)nc3ccccc23)c([N+](=O)[O-])c1 the results were Rab9 prom act 1%, NPC1 promoter act -1%, FLuc counter 0% and ELG1 genotoxic 7%.
For CCOC(=O)c1cc(-c2cccc(C(F)(F)F)c2)nc2nc(SC)[nH]c(=O)c12 the results were Rab9 prom act -2%, NPC1 promoter act -2%, FLuc counter 12µM*, SMN2 splice enh 5%, Luc counter 0% and ELG1 genotoxic -6%.
For COc1ccc(N2CCN(S(=O)(=O)c3ccc(CC(C)C)cc3)CC2)cc1 the results were FLuc counter -4% and SMN2 splice enh -6%.
For Cc1c(C)c2ccc(OCC(=O)Nc3ccccn3)c(C)c2oc1=O the results were Rab9 prom act -20%, NPC1 promoter act -34%, FLuc counter 0.034µM* and ELG1 genotoxic inconclusive.
O=C(NNC(=O)c1ccc(-c2ccccc2)cc1)Nc1ccc(F)cc1F was read as Rab9 prom act 3%, NPC1 promoter act 0%, FLuc counter 4% and ELG1 genotoxic inconclusive.
For COc1ccc(NC(=O)c2oc3ccccc3c2NC(=O)C2CC2)cc1OC the results were Rab9 prom act 6%, NPC1 promoter act -1%, FLuc counter 17µM* and ELG1 genotoxic -7%.
`C/C(=N\Nc1ccccn1)c1cccs1` gave Rab9 prom act 3.2µM*, NPC1 promoter act 3.5µM*, FLuc counter 6.7µM*, SMN2 splice enh 32µM*, Luc counter -3% and ELG1 genotoxic inconclusive.
For CCOC(=O)C1CCN(C(=O)/C=C/c2ccc3c(c2)OCO3)CC1 the results were Rab9 prom act 0.79µM*, NPC1 promoter act 0.45µM*, FLuc counter 15µM* and ELG1 genotoxic inconclusive.
`O=C(CN1C(=O)c2ccccc2C1=O)NC1CCC(O)CC1` (configuration not stated) gave Rab9 prom act -2%, NPC1 promoter act 1%, FLuc counter 4% and ELG1 genotoxic 2%.
O=C(Cc1nc2ccccc2[nH]1)c1ccc(Cl)cc1 was read as Rab9 prom act 2.5µM*, NPC1 promoter act 2.5µM*, FLuc counter 6µM* and ELG1 genotoxic 16%.
O=C(Nc1nc2cc3c(cc2s1)OCCO3)c1ccncc1 was read as Rab9 prom act 1.6µM*, NPC1 promoter act 2.2µM*, FLuc counter 1.7µM*, SMN2 splice enh inconclusive, Luc counter -13% and ELG1 genotoxic inconclusive.
Screening CCn1c(C)nnc1SCC(=O)Nc1ccc(N2CCOCC2)cc1 returned Rab9 prom act 4%, NPC1 promoter act 2%, FLuc counter inconclusive and ELG1 genotoxic 1%.
Nc1ccc(-c2cn3cccnc3n2)cc1 was read as Rab9 prom act inconclusive, NPC1 promoter act 24%, FLuc counter inconclusive, SMN2 splice enh 31%, Luc counter 1% and ELG1 genotoxic 13%.
